# Hit rate of the full screen: of about 200,000 compounds, about 5,100 (2.5%) were called active. Shown is part of a subset that was picked to be rich in actives. Values without a mark were called inactive.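 How the source made its calls: active means activation above the screen-wide mean activation plus 3 SD (cut at about 130% in these data); inactive means the rest.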
# Test: potentiators of IFN-gamma driven STAT1 reporter – cell-based, HTS, luciferase reporter, primary screen (AID 932);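 further: raw ratio to IFN-gamma control signal so 100% means no change and 0% no light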
# Conditions: NIH 3T3 STAT1-luciferase reporter, luminescence, at 5.5 µM, stronger effect = higher value, 100% = IFN-gamma alone, no compound
row,Structure (SMILES),activation (% of control)
1,Cc1ccnc(NC(=O)c2ccc(NC(=O)c3ccco3)cc2)c1,129% (active)
2,O=S(=O)(ON(c1ccccc1)S(=O)(=O)c1ccccc1)c1ccccc1,105%
3,Cc1ccc(-n2c(C)cc(/C=C(\C#N)C(=O)NCC3CCCO3)c2C)cc1 (configuration not stated),140% (active)
4,COc1ccc(-c2cc(C(=O)NC(Cc3c[nH]c4ccccc34)C(=O)O)c(C)o2)cc1OC (configuration not stated),93.3%
5,O=C(CSCc1ccccc1)N1CCc2ccccc21,138% (active)
6,N#Cc1ccc(OCc2nnc(-c3ccc([N+](=O)[O-])cc3)o2)cc1,99.1%
7,CC(C)C(=O)OCC(=O)Nc1ccc2c(c1)CCC2,101%
8,CN(C(=O)c1ccccn1)c1nnc(-c2ccccn2)s1,142% (active)
9,Cc1ccc(S(=O)(=O)N(C)C)cc1NC(=O)c1ccccc1Br,106%
10,Cc1cc2nc(-c3ccc(NC(=O)c4cccnc4)cc3)oc2cc1C,137% (active)
11,Cc1ccc(S(=O)(=O)N(NC2=NS(=O)(=O)c3ccccc32)C(=O)c2ccccc2)cc1,106%
12,COCCn1c(N)c(N(Cc2ccccc2)C(=O)C2CCCCC2)c(=O)[nH]c1=O,98%
13,Cc1ccc(C(=O)NNC(=O)c2cccs2)cc1,130% (active)
14,COc1cc(C(=O)NCc2ccc3c(c2)cc(C)n3C)cc(OC)c1OC,89.2%
15,Cc1ccc2cc3cc(C(=O)N4CCCCCC4)oc3nc2c1,169% (active)
16,CCC(O)C1CCN(Cc2cn(-c3ccc(OC)cc3)nc2-c2cccc(F)c2)CC1 (configuration not stated),107%
17,O=C(O)Cc1sc(-c2ccc(C(=O)O)cc2)nc1-c1ccccc1,93.7%
18,N#Cc1c(N)nc2c(c1N)CC(C(F)(F)F)O2 (configuration not stated),92.8%
19,CCC(C)(NC(=O)c1ccccn1)C(=O)NC1CCCCC1 (configuration not stated),95.5%
20,CCCNC(=S)N1CCCC(c2nc3ccccc3[nH]2)C1 (configuration not stated),94.6%
21,COCCCNC(=O)Cn1cc(/C=C(\C#N)C(=O)N2CCN(c3ccccc3)CC2)c2ccccc21,96.8%
22,O=C(Nc1ccc(-c2nnc(-c3ccccc3)o2)cc1)C1CCCO1 (configuration not stated),168% (active)
23,CC(C)(C)OC(=O)N/N=C/c1ccc(C(=O)O)cc1,104%
24,CC(C)N1CCC(NC(=O)Nc2ccccc2)CC1,95.4%
25,CCn1nc(C)c(CN2CCN(Cc3ccc(OC)c(C)c3C)C(CCO)C2)c1C (configuration not stated),98.9%
26,CCCC/C(C)=N/NC(=O)NC1CCCCC1,102%

row,Structure (SMILES),activation (% of control)
1,c1cnc(Nc2nc(-c3ccc4ccccc4c3)cs2)nc1,164% (active)
2,CN(C)c1ccnc2sc3c(=O)n(Cc4ccccc4)cnc3c12,78.3%
3,CCCC(=O)Nc1nc2ccc(NC(=O)c3c(F)c(F)c(OC)c(F)c3F)cc2s1,102%
4,CCC(C)N(C(=O)COC(=O)C1C(C(=O)OC)=C(C)NC(C)=C1C(=O)OC)C1CCS(=O)(=O)C1 (configuration not stated),102%
5,COc1ccc(OC)c(N=Cc2c(O)[nH]c3ccccc23)c1,115%
6,Cc1ccc(C(=O)CSc2nc3ccccc3c(=O)n2N)o1,140% (active)
7,O=C(OCc1ccc([N+](=O)[O-])cc1)c1ccccn1,95.9%
8,COc1ccc(/C=N/NC(=O)C(C)N(c2ccc(OC)cc2)S(C)(=O)=O)cc1 (configuration not stated),100%
9,COCc1ccc(C(=O)N2CCc3c([nH]c4ccccc34)C2c2ccccn2)s1 (configuration not stated),94%
10,O=C(OCC(=O)N1CCCC1)c1ccco1,104%
11,Cc1ccc(OCC(=O)Nn2cnc3ccccc32)cc1,104%
12,C/C(=N\Nc1nc(Nc2ccccc2)nc(N2CCOCC2)n1)c1cccs1,92.8%
13,Cc1cc(O)ccc1-c1cnc2ccccc2n1,108%
14,Cc1cc(C)nc(N/N=C/c2c(C)oc3ccccc23)n1,98.5%
15,Cc1nc(-c2ccccc2)sc1C(=O)/C=C/N(C)C,147% (active)
16,COc1cccc(/C=N/NC(=O)C(=O)N2CCCC2)c1,99%
17,O=C(NC(=S)Nc1cccc(-c2ccc(CO)o2)c1)c1cccs1,93.4%
18,C/C(=N\NC(=O)OC(C)(C)C)c1ccc[nH]1,130% (active)
19,O=C(Cc1nn[nH]n1)NCCC1=CCCCC1,94.3%
20,O=C(Nc1ccc(Cl)cc1)C1c2cccc[n+]2CC(=O)N1Cc1ccc2c(c1)OCO2 (configuration not stated),101%
21,O=C(Nc1ccc2c(c1)OCCO2)c1ccc(Cl)c(S(=O)(=O)N2CCCCC2)c1,96.8%
22,Cc1cccc(NC(=O)c2cccc(C(F)(F)F)c2)c1,107%
23,Cc1cc2nc(SCCN3CCOCC3)[nH]c2cc1C,152% (active)
24,CCn1c(CNS(=O)(=O)c2ccc(Cl)cc2)n[nH]c1=S,94.3%
25,CCn1nc(C(=O)OCC(=O)N2c3ccccc3CC2C)c2ccccc2c1=O (configuration not stated),94.7%
26,CC(C)Oc1ccc(Cc2n[nH]c(=S)n2Cc2ccccc2)cc1Cl,90.5%

# From PubChem BioAssay AID932 (The Scripps Research Institute Molecular Screening Center, 2007)
